# TRb SRC2 PPI: qHTS for Inhibitors of the Interaction of Thyroid Hormone Receptor and Steroid Receptor Coregulator 2; Thyroid hormone receptor beta (Homo sapiens), P10828; TRbeta-SRC2 peptide binding, fluorescence polarization; receptor liganded with 1 µM T3; Potency, µM (highest dose often 106 µM), for the others: at the top dose activity change, negative = inhibition, usual class: inhibitors; 280,000 compounds, 0.065% hits;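 note: plate controls were bound peptide for no effect and peptide without receptor for full effect; nearly all actives have a fitted effect of over 50% in size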
#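 Assay buffer: 20 mM Tris-HCl, 100 mM NaCl, 10% glycerol, 1 mM EDTA, 0.01% NP-40, 1 mM DTT, 1 uM T3, 5% DMSO; TRb LBD 0.6 uM, Texas Red SRC2 20 nM; FP after 5 hr.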
# Tau fluor cs: Counterscreen qHTS for Inhibitors of Tau Fibril Formation, Fluorescence Polarization. tau K18 P301L Alexa594 fluorescence, heparin fibrillization. Potency, µM (highest dose often 57.7 µM), without a hit: at the top dose activity change, negative = decrease. 280,000 compounds, 0.93% hits; note: nearly all actives have a fitted effect of over 55% in size
#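 Human tau K18 P301L (15 uM unlabeled, 0.24 uM Alexa 594-labeled) in 100 mM sodium acetate pH 7 with 20 uM heparin, 6 hr at 37 C. ThT 30 uM added, 1 hr ambient; Alexa 594 FP and total fluorescence read at 555/632 nm.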
# Tau fibril FP: qHTS for Inhibitors of Tau Fibril Formation, Fluorescence Polarization | Microtubule-associated protein tau (Homo sapiens), P10636 | K18 P301L tau heparin fibrillization, Alexa594 FP, 6 h | Potency, µM (doses to about 57.7 µM), for inactives: at the highest dose activity, negative = inhibition, most hits filed as inhibitors | 280,000 compounds, 0.39% hits | AID 1468, 2008; note: nearly all actives have a fitted effect of over 55% in size
# Target sequence (P10636 561-689 P618L limits assumed): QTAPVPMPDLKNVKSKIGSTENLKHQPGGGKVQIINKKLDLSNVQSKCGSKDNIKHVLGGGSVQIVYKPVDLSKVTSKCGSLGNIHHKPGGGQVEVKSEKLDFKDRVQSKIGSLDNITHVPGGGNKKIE
#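 Human K18 P301L fragment (15 uM unlabeled plus 0.24 uM Alexa 594-labeled) in 100 mM sodium acetate pH 7 with compound, aggregation induced by 20 uM heparin for 6 hr at 37 C. ThT (30 uM) added for 1 hr, then Alexa 594 FP read.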
# GoLoco inh red: qHTS Assay for Inhibitors of RGS12 GoLoco Motif Activity (Red Fluorophore). Guanine nucleotide-binding protein G(i) subunit alpha-1 (Homo sapiens), P63096. Gai1:RGS12 GoLoco peptide FP, rhodamine, 10 min. Potency, µM (doses to about 61.6 µM), for the others: top-dose activity, negative = inhibition, hits mostly inhibitors. 230,000 compounds, 0.44% hits; active = well fitted inhibition curve with a large enough effect, not every such curve was filed as active; inactive = no such curve, though single readings can be large or run the other way; note: nearly all actives have a fitted effect of over 30% in size
# Target sequence (P63096 whole entry, looked up): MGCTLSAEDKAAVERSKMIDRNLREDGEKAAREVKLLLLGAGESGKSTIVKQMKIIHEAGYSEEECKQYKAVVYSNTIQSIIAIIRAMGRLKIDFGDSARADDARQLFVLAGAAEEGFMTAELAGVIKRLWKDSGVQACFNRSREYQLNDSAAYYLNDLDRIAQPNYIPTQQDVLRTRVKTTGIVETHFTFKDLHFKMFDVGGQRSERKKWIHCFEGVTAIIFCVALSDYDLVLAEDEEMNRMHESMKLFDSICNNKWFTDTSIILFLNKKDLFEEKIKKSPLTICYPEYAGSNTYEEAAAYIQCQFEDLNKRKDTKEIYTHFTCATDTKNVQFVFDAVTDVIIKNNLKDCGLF
# TexasRed fluor: Total Fluorescence Counterscreen for Inhibitors of the Interaction of Thyroid Hormone Receptor and Steroid Receptor Coregulator 2. 280,000 compounds, 0.29% hits. TRb/SRC2 Texas Red total fluorescence interference. AID 1479, 2009. Potency, µM (titrated, usually from 106 µM), inactives show top-dose fluorescence change, negative = quenching; active = well fitted curve in either direction with a large enough effect; inconclusive = small, poorly fitted or top-dose-only effect
#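 Flags fluorescent or light-absorbing compounds by total fluorescence, S + 2P, at 555 nm excitation and 632 nm emission. Mixture: 20 nM Texas Red SRC2 peptide, 0.6 uM human TRb LBD, 1 uM T3, 5% DMSO; compound exposure 5 h at ambient temperature.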
# Tau fibril ThT: qHTS for Inhibitors of Tau Fibril Formation, Thioflavin T Binding; Potency, µM (highest dose often 57.4 µM), for the others: at the highest dose activity, negative = inhibition, actives largely listed as inhibitors; AID 1460, 2008; Microtubule-associated protein tau (Homo sapiens), P10636; recombinant tau K18 P301L (four-repeat tau fragment), heparin-induced fibrillization, ThT fluorescence; 270,000 compounds, 2.1% hits; note: nearly all actives have a fitted effect of over 55% in size
#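 K18 P301L tau (15 uM + 0.24 uM Alexa 594-tagged), heparin 20 uM, NaOAc pH 7, 6 h 37 C; ThT 30 uM, 1 h RT, ex 450/em 510 nm.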
# An asterisk follows results filed as active; ? = inconclusive; / = no result shown; ! = not confirmed by another sample; [ ] = dose if it differs, or a comment. Only some compounds are listed: those with a hit (about 3.2% of all), similar ones and a draw of the others. Unless noted, calls come from the whole dose curve; as a rule, active = well fitted curve in the direction sought with a large enough effect; inconclusive = small, poorly fitted or top-dose-only effect, or another doubt; inactive = no such curve, though single readings can be large; an effect the other way counts as inactive or inconclusive. Unless noted, % is set by controls: 0 for no effect and ±100 for the full control effect; potency is the fitted concentration of half-maximal effect.
SMILES,TRb SRC2 PPI,Tau fluor cs,Tau fibril FP,GoLoco inh red,TexasRed fluor,Tau fibril ThT
Nc1nc(=S)c2ncn([C@H]3O[C@@H](CO)[C@@H](O)[C@@H]3O)c2[nH]1,-4.7%[53 µM],/,/,-1.4%[21.6 µM],-7.0%[53 µM],/
CCCCCCNC(=O)N[C@H](Cc1ccc(O)cc1)C(=O)NCCC[C@H]1CN2C(=NC[C@H]2CCC)N1CC1CCC1,-2.8%,-5.7%,-2.1%,14.1µM*,-3.9%,-4.6%
CNC(=O)N(C)c1nc2ccccc2s1,0.4%[201 µM],/,/,/,0.0%[201 µM],/
CCN=C=NCCCN(C)C,/,/,/,-0.9%[14.2 µM],/,/
CC(C)(C)[C@@H](O)/C(=C\c1ccc(Cl)cc1Cl)n1cncn1,-1.8%[201 µM],/,/,/,-1.2%[201 µM],/
c1ccc2c(c1)[nH]c1cnccc12,-3.4%,-10.6%,2.1%,5.0%,-3.0%,4.0%
C[N+]1(C)CCCCC1,-1.6%[201 µM],/,/,/,2.4%[201 µM],/
OC(Cn1cncn1)(c1ccc(F)cc1)c1ccccc1F (stereo unspecified),3.9%[201 µM],/,/,/,0.7%[201 µM],/
CN1C(=O)C(=Cc2cc([N+](=O)[O-])ccc2N2CCCCC2)C(=O)N(C)C1=O,-4.8%,-5.9%,-3.1%,-11.7%,1.0%,-11.1%
COP(=O)(OC)Oc1ccc([N+](=O)[O-])cc1,-2.1%[201 µM],/,/,/,-4.3%[201 µM],/
O=[N+]([O-])c1ccc(NCc2ccccc2)c2nonc12,-3.7%,-13.6%,2.4%,3.16µM*,2.4%,-10.4%
CN(C)c1ccc(NC(=O)Oc2ccccc2)cc1,44.7µM*,?,?,-8.4%,?,14.1µM*
Cc1ccccc1N1C(=O)NC(=O)/C(=C\c2cc(Br)c(N3CCOCC3)o2)C1=O,2.5%,-18.6%,?,251.6%,25.2%,15.8µM*
COc1ccc2c(c1)NP(=S)(Oc1ccccc1)N2 (stereo unspecified),5.3%,?,?,-2.6%,-4.2%,8.91µM*
COC(=O)c1ccccc1N,-0.3%,/,/,31.6µM*,-3.4%,/
ClC1=C(Cl)C(Cl)(C2(Cl)C(Cl)=C(Cl)C(Cl)=C2Cl)C(Cl)=C1Cl,?,/,/,/,31.6µM*[quencher],/
CC1=NN(c2ccccc2)C(=O)C1/C=C1\C(=O)NC(=O)N(c2ccc(C)c(C)c2)C1=O (stereo unspecified),-4.1%,-23.4%,3.3%,16.2%,-1.2%,11.2µM*
COC(C)(C)CCC[C@H](C)C/C=C/C(C)=C/C(=O)OC(C)C,0.9%[201 µM],/,/,/,2.4%[201 µM],/
Cc1ccc2oc(-c3ccccc3)cc(=O)c2c1,-8.0%,-23.5%,?,5.9%,-0.5%,?
COCCOC(=O)C1=C(C)OC(N)=C(C(=O)OC)C12C(=O)Nc1ccccc12 (stereo unspecified),6.1%,-20.8%,?,-5.5%,0.1%,39.8µM*
CCOc1ccccc1N=C1SCCCN1C,2.7%,3.2%,-4.5%,3.55µM*,-2.8%,5.1%
COc1ccc(Nc2nc(N)nc(CSc3nc4ccccc4s3)n2)cc1,-1.2%,15.8µM*[quencher],-0.6%,/,-2.7%,?
ClCc1ccccc1Cl,2.2%[201 µM],/,/,/,-1.3%[201 µM],/
O=c1c(O)c(-c2ccc(O)c(O)c2)oc2cc(O)cc(O)c12,5.6%,10µM*[quencher],?,-0.7%,?,12.6µM*
CC(C)C(=O)OCC(C)(C)C(OC(=O)C(C)C)C(C)C (stereo unspecified),-2.7%[201 µM],/,/,/,-0.8%[201 µM],/
SMILES,TRb SRC2 PPI,Tau fluor cs,Tau fibril FP,GoLoco inh red,TexasRed fluor,Tau fibril ThT
C=C(C)CN(CC)c1c([N+](=O)[O-])cc(C(F)(F)F)cc1[N+](=O)[O-],-3.4%[201 µM],/,/,/,0.7%[201 µM],/
O=C(O)c1cc[c]([Hg][S]c2ncnc3nc[nH]c23)cc1,/,/,/,0.631µM*,/,/
O=C(O)C(F)(F)C(F)(F)C(F)(F)C(F)(F)C(F)(F)C(F)(F)C(F)(F)C(F)(F)F,?,/,/,/,126µM*![quencher],/
CC(=O)N1CCCSC1=Nc1ccccc1,5.0%,4.5%,-5.2%,5.7%,-1.4%,2.3%
O=C(N=Nc1c(O)[nH]c(=O)[nH]c1=O)C1COc2ccccc2O1 (stereo unspecified),5.3%,-10.9%,?,1.2%,-0.5%,28.2µM*
Cc1cccc(N=Cc2c(O)n(-c3ccccc3C)c(=O)[nH]c2=O)c1,10.6%,-17.4%,-11.8%,76.1%,1.3%,-21.0%
O=c1[nH]c(=S)[nH]c(O)c1N=Nc1ccc(-c2ccccc2)cc1[N+](=O)[O-],0.9%,?,-10.6%,-1.5%,-11.3%,3.98µM*
C#CCN1C(=O)COc2cc(F)c(N3C(=O)C4=C(CCCC4)C3=O)cc21,-3.5%[201 µM],/,/,/,-12.1%[201 µM],/
O=c1cc(-c2ccc(O)c(O)c2)oc2cc(O)cc(O)c12,15.4%,?,7.2%,4.7%,?,12.6µM*
O=c1[nH]c(=S)[nH]c(O)c1N=Nc1cc2c(cc1[N+](=O)[O-])OCO2,5.1%,-20.0%,2.3%,76.4%,0.3%,12.6µM*
O=C1OC(c2cc(I)c(O)c(I)c2)(c2cc(I)c(O)c(I)c2)c2ccccc21,13.1%,7.08µM*[quencher],?,-49.6%,?,12.6µM*
COCCNC(=O)c1c(NC(=O)c2ccco2)n(Cc2ccccc2)c2nc3ccccc3nc12,-23.7%,?,?,10.4%,-5.0%,14.1µM*
O=C=Nc1ccc(Cl)cc1,-2.4%[201 µM],/,/,/,-6.1%[201 µM],/
O=c1c2ccccc2nc(CSc2ncnc3nc[nH]c23)n1-c1ccccc1,-3.8%,12.5%,1.2%,-13.5%,-5.9%,1.0%
CCC(C)c1ccc(O)cc1 (stereo unspecified),-3.6%[201 µM],/,/,/,-1.7%[201 µM],/
O=C(O)c1ccccc1N=Nc1c(O)[nH]c(=O)[nH]c1=O,-1.7%,9.5%,4.9%,13.8%,-7.0%,-4.1%
CN(C)[C@H]1C(=O)C(C(N)=O)=C(O)[C@]2(O)C(=O)C3=C(O)c4c(O)cccc4[C@@](C)(O)[C@H]3C[C@@H]12,3.7%[53 µM],/,/,2.9%[21.6 µM],0.1%[53 µM],/

# From PubChem
